Assay outcomes deposited in PubChem by National Center for Advancing Translational Sciences (NCATS).
TDP1 cell CPT = growth inhibition of DT40 Tdp1-/-;hTDP1 cells with camptothecin (screen for TDP1 inhibitors); chicken DT40 Tdp1-/-;hTDP1 cells + 20 nM CPT, ATP luminescence, 48 h; Potency, µM (titrated, usually from 46.2 µM), for inactives: at the highest dose activity change, negative = growth inhibition, hits mostly inhibitors; actives 12% (n = 420,000); note: nearly all actives have a fitted effect of over 55% in size
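Chicken DT40 Tdp1-/- cells stably complemented with human TDP1 were seeded at 400 cells/well in medium containing 20 nM camptothecin, exposed to pin-transferred compounds, and grown at 37 °C for at least 48 hr. Viability was read as ATP luminescence.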
DT40 TDP1 no CPT = qHTS for Inhibitors of human tyrosyl-DNA phosphodiesterase 1 (TDP1): qHTS in cells in absence of CPT; DT40 Tdp1-/- hTDP1 cells, no CPT, ATP luminescence, 48 h; Potency, µM (titrated, usually from 46.2 µM), for the others: at the highest dose activity change, negative = growth inhibition, most hits filed as inhibitors; actives 15% (n = 420,000); note: nearly all actives have a fitted effect of over 55% in size
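Seeded 400 DT40-hTDP1 cells/well (vehicle DMSO, no 20 nM CPT); pinned compounds; ≥48 hr at 37 °C; CellTiter-Glo luminescence as viability measure.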
TDP1 block = TDP1 (human) enzyme inhibition | Q9NUW8 | recombinant TDP1, AlphaScreen DNA substrate cleavage | Potency, µM (doses to about 130 µM), for the others: at the top dose activity change, negative = inhibition, hits mostly inhibitors | actives 0.28% (n = 350,000) | AID 485290; note: nearly all actives have a fitted effect of over 40% in size
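Here, a 5' biotin and 3' phosphotyrosine-FITC DNA oligonucleotide reports Tdp1 activity: intact substrate bridges AlphaScreen beads, while cleavage leaves a 3' phosphate and drops signal. All incubations at room temperature.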
RORgamma inh = blocks mouse ROR gamma transcriptional activity | P51450 | Drosophila S2 Gal4-RORgamma UAS-luciferase reporter, 20 h | Potency, µM (series often up to 53.6 µM), for the others: at the top dose activity change, negative = inhibition, usual class: inhibitors | actives 5.4% (n = 310,000); note: nearly all actives have a fitted effect of over 60% in size
Target sequence (P51450 whole entry, looked up, the tested form may be a part): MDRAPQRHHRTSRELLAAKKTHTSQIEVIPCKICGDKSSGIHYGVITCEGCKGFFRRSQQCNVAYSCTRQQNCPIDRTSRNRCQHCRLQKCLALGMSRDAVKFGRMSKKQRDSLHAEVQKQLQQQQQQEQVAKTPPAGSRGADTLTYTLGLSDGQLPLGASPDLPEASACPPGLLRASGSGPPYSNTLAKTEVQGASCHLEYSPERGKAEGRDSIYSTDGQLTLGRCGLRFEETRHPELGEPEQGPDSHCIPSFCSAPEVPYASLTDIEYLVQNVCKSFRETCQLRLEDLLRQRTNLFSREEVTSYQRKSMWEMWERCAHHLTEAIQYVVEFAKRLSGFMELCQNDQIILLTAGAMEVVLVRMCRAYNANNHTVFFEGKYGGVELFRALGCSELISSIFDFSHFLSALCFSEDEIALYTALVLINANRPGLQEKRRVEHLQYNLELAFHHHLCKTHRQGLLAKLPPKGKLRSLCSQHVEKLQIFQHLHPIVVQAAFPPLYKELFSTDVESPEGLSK
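Schneider cells (Drosophila), stable Gal4 DBD–ROR gamma + UAS-luc; 1 hr cmpd preincubation; Cu2+ induction 700 uM final; 20 hr ambient; luminescence.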
Gal4-VP16 FLuc = Gal4-VP16 reporter inhibition counter-screen | Drosophila S2 Gal4-VP16 UAS-luciferase, luminescence, 20 h | Potency, µM (highest dose often 53.6 µM), for inactives: at the highest dose activity, negative = inhibition, usual class: inhibitors | actives 3.5% (n = 310,000) | AID 2546;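 note: Gal4-VP16 expression switched on by copper sulfate through the metallothionein promoter; nearly all actives have a fitted effect of over 50% in size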
* hit, by the source's call; ? = inconclusive; / = no result given; ! = not confirmed by another sample; [ ] = remark or other dose. Compounds with a hit are over-represented: about 19% of the library has one in this group of screens. Calls come from the whole dose curve; as a rule, active = well fitted curve in the direction sought with a large enough effect; inconclusive = small, poorly fitted or top-dose-only effect, or another doubt; inactive = no such curve, though single readings can be large; an effect the other way counts as inactive or inconclusive. % is set by controls: 0 for no effect and ±100 for the full control effect; potency is the fitted concentration of half-maximal effect.

SMILES | TDP1 cell CPT | DT40 TDP1 no CPT | TDP1 block | RORgamma inh | Gal4-VP16 FLuc
O=Cc1ccco1 | 7.5% | 3.1% | 14.9% | 10.2% | 5.1%
COc1ccc(O)c2c(=O)c3c(OC)cc4c(c3oc12)C1C=COC1O4 (centres undefined) | 1.3µM* | 0.92µM* | 5.2% | 0.708µM* | ?
COc1ccc(-c2cnnn2-c2ccc(NC(=O)c3ccc(S(=O)(=O)N(C)C)cc3)cc2)cc1 | 20.6µM* | 18.4µM* | 5.2% | / | /
CCC(C)(C)c1ccc(O)cc1 | -14.3% | ? | 1.0% | 28.8%[10 µM] | 1.9%
CCOc1cc2[nH]c(=S)n(CCCC(=O)N3CCC4(CC3)OCCO4)c(=O)c2cc1OCC | -3.3% | -34.1% | 8.0% | ? | 20µM*
CC(=O)OC1(c2ccccc2)CCN(CCc2ccccc2)CC1 | ? | 22.1µM* | / | / | /
c1ccc(C(O[C@H]2CCCN(CCc3ccc4c(c3)OCO4)C2)c2ccccc2)cc1 | ? | 23.7µM* | / | / | /
COc1c(/C=C2/C(=O)NC(=O)N(C)C2=O)c(CCN(C)C(=O)c2ccccc2)cc2c1OCO2 | 0.1% | -15.1% | / | -2.3% | 0.2%
Cc1cc(OCCCC(=O)NCc2cccs2)ccc1Cl | 1.5% | -26.9% | 0.0% | 22.4% | 12.8%
COC(=O)[C@@H](N)CCCN/C(N)=N/[N+](=O)[O-] | ? | -23.6% | / | / | /
CCCCn1c(=O)c(C(=O)NCCc2ccccc2)c(O)c2ccccc21 | ? | ? | -9.8% | ? | ?
CCCN1CCC2(CC1)NC(CO)(CO)CO2 | -18.5% | 3.3% | -10.0% | -24.8% | 4.9%
CCOc1ccc(-c2cn3c(n2)sc2cc(C(=O)N4CCCC(C)C4)ccc23)cc1 (centres undefined) | 10.3µM* | 6.51µM* | -2.9% | / | /
Cc1ccccc1N1C(=O)NC(=O)/C(=C\c2cc(Br)c(N3CCOCC3)o2)C1=O | 4.11µM* | 7.31µM* | -0.6% | -19.0% | -19.0%
CC(=O)NC1CC2CCC(C1)N2 (centres undefined) | -0.7% | 3.4% | 3.1% | -4.2% | ?
Cc1cc(N2C(=O)CC(N3CCC(n4c(=O)[nH]c5ccccc54)CC3)C2=O)no1 (centres undefined) | ? | ? | 5.5% | 3.16µM* | -2.0%
CCc1cc2c(cc1-c1csc(C/C(N)=N/O)n1)C(C)(C)CCC2(C)C | ? | 18.4µM* | / | / | /
O=C(Cc1ccc(Cl)c(Cl)c1)N1CCCC[C@H]1CN1CCCC1 | 26.6µM* | 26.6µM* | 12.4%[56.1 µM] | -18.0% | -3.1%
CC[C@]1(C(=O)OC)[C@H]2C(=O)N(Cc3ccccc3)C(=O)[C@H]2[C@H]2CN=C(SCc3ccc(C(=O)OC)cc3)N21 | 20.6µM* | ? | -1.7%[56.1 µM] | / | /
COC(=O)C1=C(c2cc3ccccc3s2)C[C@@H]2CC[C@H]1N2C(=O)NCc1ccc(C(F)(F)F)cc1 | ? | 18.4µM* | / | / | /
COC(=O)[C@@]12CCCCN1[C@H](c1ccc(-c3ccc(Cl)c(Cl)c3)c(OC)c1)[C@@H]1C(=O)N(C)C(=O)[C@@H]12 | 11.6µM* | 10.3µM* | / | / | /
O=C(O)Cn1cc(/C=C2\C(=O)NC(=O)N(Cc3ccco3)C2=O)c2ccccc21 | 0.731µM* | ? | / | 2.8% | -12.5%
N#CC(C#N)=Cc1ccc(N2CCCC2)cc1 | -29.3% | ? | 0.0% | ? | -1.6%
Cc1cc(Br)cn2c(CC(=O)N3CCCCC3)c(-c3ccc(F)cc3)nc12 | ? | 16.4µM* | / | / | /
CCc1ccccc1NC(=O)Nc1cc(C(=O)NCc2ccc(C(C)C)cc2)ccc1N1CCCC1 | ? | ? | -1.2% | / | /
SMILES | TDP1 cell CPT | DT40 TDP1 no CPT | TDP1 block | RORgamma inh | Gal4-VP16 FLuc
COc1ccc2ccc(O)c(CN3CC=C(c4ccccc4)CC3)c2c1 | ? | 18.4µM* | 0.0% | -22.8% | 4.2%
CC(C)C[C@H]1CN(CCCC[C@H]2CNC(=O)C(=O)N2CCC2CCCCC2)C(=O)C(=O)N1CCC1CCCCC1 | ? | 20.6µM* | / | / | /
O=C1NC[C@H](CCCCN2C[C@@H](Cc3ccccc3)N(CC3CCCCC3)C(=O)C2=O)N(CCC2CCCCC2)C1=O | 18.4µM* | 13µM* | / | / | /
CCC(=NCCN1CCOCC1)c1c(O)n(-c2ccccc2C)c(=O)[nH]c1=O | 7.6% | 1.2% | 5.3% | 9.3% | -3.3%
CC(C)(C)c1ccccc1O | -7.1% | -0.7% | -0.1% | 0.0% | -1.6%
CC(C)c1ccc(NC(=O)c2ccc3c(c2)CCN3S(=O)(=O)c2ccccc2)cc1 | 4.61µM* | 5.8µM* | 7.0% | / | /
CN(C)C1CCc2[nH]c3c(F)cc(F)cc3c2C1 (centres undefined) | 4.1% | ? | / | / | /
CCOC(=O)C1(CCCc2ccccc2)CCN(C2CCCC2)CC1 | 18.4µM* | ? | -3.6% | -4.4% | -8.2%
NCC(=O)c1ccc(Br)cc1 | 12.8% | 4.6% | / | / | /
CC(C)(O)C(Cl)(Cl)Cl | ? | ? | 4.9% | 14.3% | -5.9%
CCCCOCC1CO1 (centres undefined) | / | / | -11.0% | 0.8% | 7.0%
O=C1CCN(C(=O)CCCn2c(=O)oc3ccccc32)CC1 | 19.9% | -4.9% | 8.8% | 7.7% | -5.4%
CCCNC(=O)c1cc2c(c(-c3cccc(-c4cc5ccccc5o4)c3)n1)[C@H](CCO)N(C(=O)NC(C)C)C2 | 8.2µM* | 11.6µM* | / | / | /
COc1ccc(NC(=O)c2cn(CCC#N)nc2-c2ccccc2)cc1 | -9.5% | -20.1% | / | 0.2% | -12.0%
CCOc1ccc(NC(=O)CN(c2ccc(Cl)cc2C)S(=O)(=O)c2ccccc2)cc1 | 8.2µM* | 10.3µM* | 3.2% | / | /
CCCCCn1c(=O)c(C(=O)Nc2cccc(C)c2)c(O)c2ccccc21 | -10.1% | 4.61µM* | / | -0.5%[1.91 µM] | 3.5%
CN1CCCC(C(=O)c2ccc(-c3ccccc3)cc2)C1 (centres undefined) | ? | 18.4µM* | / | -0.7% | -10.3%
CCCCCc1nc2ccccc2c(=O)n1-c1ccccc1[N+](=O)[O-] | ? | 16.4µM* | -0.6% | 36.7% | 11.4%
COCCOC(=O)C1=C(N)Oc2c(c(=O)oc3ccccc23)C1c1ccncc1 (centres undefined) | -17.0% | -13.4% | 0.0% | ? | 8.6%
COc1ccc(C2CN(C)CC2C(=O)c2ccc(C)cc2)cc1Cl (centres undefined) | -21.2% | ? | 5.9% | -2.7% | 3.7%
O=C(CCC1CCCC1)c1c(O)c2ccccc2oc1=O | 5.17µM* | 4.11µM* | 5.3% | -68.3% | ?
O=C(NC1CCCCC1)C1CCN(C(=O)c2ccc(-c3ccccc3)cc2)CC1 | ? | -25.5% | 2.5% | 31.6% | -18.2%
COc1cccc(NC(=O)CCc2nc(-c3ccc(C(C)(C)C)cc3)no2)c1 | ? | ? | 4.9% | / | /
